Laboratory results published in PubChem BioAssay (NCI).
The panel holds about 83,000 compounds, 20% with a hit somewhere; the sample as a whole holds those more often.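 Step 1: grow cells in 96-well plates. Step 2: add test compound at a single concentration. Step 3: incubate 48 h. Step 4: record percent growth.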 Values without a mark were called inactive. Active and inactive are the calls of the source. How the source made its calls: active means growth percent below 10; inactive means the rest.

These compounds were tested on HOP-62 NSCLC (assay: NCI-60 one-dose screen, 48 h (100 = growth as untreated, 0 = no growth, -100 = all killed)). Settings: 10 µM unless noted.

Going from `O=C1/C(=C/c2ccc(Oc3ccccc3)cc2)N=C(c2ccccc2)N1CCc1cccs1` to `O=C1/C(=C/c2ccc(Cl)cc2)N=C(c2ccccc2)N1CCc1cccs1`, the growth rises from 104% to 108%.

Going from `COc1ccc(Sc2ccc3[nH]c(=O)nc(N)c3c2)cc1` to `COc1ccc(-c2csc3c2-n2cccc2C3=O)cc1O`, the growth falls from 108% to 31.3%.

Compared with `COc1cc(C(=O)N(C(C)C)C2CCCCC2)cc(OC)c1OC`, `CCOC(=O)c1c(-c2cc(OC)c(OC)c(OC)c2)csc1N` is lower in growth: 93.3% for the first, 80% for the second.

Going from `COc1ccc(C2OCC(C)(C)CO2)cc1OC` to `COc1ccc(C2SC(C)C(=O)N2CCc2cccs2)cc1OC` (centres undefined), the growth falls from 117% to 94.5%.

First: O=C(NCc1ccco1)C1CCN(S(=O)(=O)c2ccc(Cl)cc2)CC1
Second: CC1SC(c2ccc(Cl)cc2)N(CCc2cccs2)C1=O (centres undefined)
The growth of the first is higher: 92.6% for the first, 15.2% for the second.

Going from `COC(=O)[C@@H]1CCCN1C(=O)[C@@H]1CCCN1C(=O)[C@@H](Cc1c[nH]c2ccccc12)NC(=S)Nc1cc(C(F)(F)F)cc(C(F)(F)F)c1` to `COC(=O)[C@H]1CCCN1C(=O)[C@H]1CCCN1C(=O)[C@@H](Cc1c[nH]c2ccccc12)NC(=S)Nc1cc(C(F)(F)F)cc(C(F)(F)F)c1`, the growth falls from 83.3% to 78.6%.

Going from `CCN1C(=O)C2(Nc3ccccc3S2)c2cc(C)ccc21` (centres undefined) to `COc1cc(C2CC(=O)Nc3c2ccc2ccccc32)cc(Br)c1OC` (centres undefined), the growth falls from 89.7% to 24.9%.

Compared with `Cc1nc(-c2ccccc2)cc2c(O)c(C(=O)N/N=C/Cc3ccccc3)[nH]c(=O)c12`, `Cc1ccc(C2SCC(=O)N2NC(=O)c2[nH]c3ccc(F)cc3c2-c2ccccc2)cc1` (centres undefined) is higher in growth: 104% for the first, 109% for the second.

Compared with `O=S(=O)(/N=C1C=C/C(=N\S(=O)(=O)c2ccccc2)c2ccccc2\1)c1ccccc1`, `O=C(Nc1ccccc1)Oc1cccc2cccnc12` is higher in growth: 90.2% for the first, 99.6% for the second.

Going from `CCCN(CCC)c1ccc(/C=C/c2ccc3cc(OCC)ccc3n2)cc1` to `Cc1ccc(-c2nnc(COc3ccc(-c4nnc(N)s4)cc3)o2)cc1`, the growth falls from 125% to 113%.

Compared with `COc1cccc(C2CC(=O)Nc3cc4c(cc32)CCC4)c1OC` (centres undefined), `COc1cc(/C=C2\C(=O)Nc3ccccc32)cc(OC)c1O` is higher in growth: 60.5% for the first, 64.4% for the second.

First: O=C(O)c1ccccc1Oc1cc(-c2ccco2)nc(OCCBr)n1
Second: O=C(Nc1nc2ccccc2[nH]1)C(=O)Nc1nc2ccccc2[nH]1
The growth of the first is higher: 101% for the first, 98.6% for the second.

Going from `COc1ccccc1/C=C/C(=O)/C=C/c1ccccc1O` to `COc1cc(/C=C/C(=O)C(=Cc2ccc(F)c(F)c2)C(=O)/C=C/c2ccc(O)c(OC)c2)ccc1O`, the growth falls from 62% to 22.1%.

Going from `CC1(C)CC(=O)C2=C(C1)Nc1cc3c(cc1C2c1ccc(F)cc1)OCO3` (centres undefined) to `O=C1OCC2=C1C(c1ccc3c(c1)OCO3)CC(=O)N2c1cccc(Cl)c1` (centres undefined), the growth rises from 95.6% to 103%.

Compared with `Nc1nc(N)c(C=Nc2ccc(Br)cc2)c(Nc2ccc(Br)cc2)n1`, `Brc1ccccc1Nc1ccc2nnc(-c3ccncc3)n2n1` is lower in growth: 98.9% for the first, 95.1% for the second.

Compared with `Oc1ccc(Cl)cc1CNc1nc2ccccc2[nH]1`, `COc1cc(/C=C2\C(=O)N(c3c(Cl)cccc3Cl)c3ccccc32)cc(OC)c1O` is lower in growth: 82.7% for the first, 48.6% for the second.

First: COc1ncnc2c1ncn2C/C(Br)=C(\Br)CCl
Second: CCOC(=O)c1sc(NC(=O)CN2CCC(Cc3ccccc3)CC2)nc1C
The growth of the first is lower: 15.6% for the first, 102% for the second.

First: O=C1CN2CCC1C/C2=C\c1ccnc2c(Cl)cccc12 (centres undefined)
Second: Clc1cccc(Cl)c1Nc1ccc2nnc(-c3ccncc3)n2n1
The growth of the first is lower: 82% for the first, 103% for the second.

In the case of `CCCOC(=O)c1ccc2c(c1)[N+](=O)C(C(=O)c1ccccc1)=C(C(F)(F)F)[N+]2=O`, the growth is reported as -96.5% (active).
With `COc1cc(CNCCN2C(=O)c3ccc4c5c(ccc(c35)C2=O)C(=O)N(CCNCc2cc(OC)c(OC)c(OC)c2)C4=O)cc(OC)c1OC` the growth was -78% (active).
For `CN([N-]C(=O)CC(=O)[N-]N(C)C(=S)c1ccccc1)C(=S)c1ccccc1.[Cu+2]`, the growth was -98.6% (active).
